According to PubChem BioAssay (EPA / NIEHS):
Activity calls are given as the source filed them. The calls were made as follows: active = hit-call score of the fitted dose curve at least 0.9, where 1 is the maximum; inactive = score below 0.9.

Columns and labels:
Conditions in all cases: mRNA level, 48 h; actives raise or lower the signal
BCL2L11 (gene 10018) = experiment: LTEA_HepaRG_BCL2L11: Life Technologies and Expression Analysis (LTEA) Assay for Bcl-2 (BCL2L11) gene using HepaRG (AID 2283473)
Method in brief: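 HepaRG, 48 h exposure, 8-pt half-log series from 100 uM in 0.5% DMSO, duplicates; qRT-PCR (Fluidigm TaqMan) for BCL2L11, housekeeping-normalized; bidirectional curve fit relative to DMSO baseline.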

[1] = read-out: Bcl-2 (BID) gene, BID (gene 637); experiment: LTEA_HepaRG_BID: Life Technologies and Expression Analysis (LTEA) Assay for Bcl-2 (BID) gene using HepaRG (AID 2283476)
Method in brief: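 Differentiated HepaRG cells in serum-free induction medium were exposed in duplicate for 48 h to eight half-log concentrations up to 100 uM in 0.5% DMSO. BID mRNA was quantified by qRT-PCR, normalized to ACTB, GAPDH and POLR2A.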

Caspase-3 (Homo sapiens) = Caspase-3 (Homo sapiens) (UniProt P42574); experiment: LTEA_HepaRG_CASP3: Life Technologies and Expression Analysis (LTEA) Assay for cysteine-aspartic acid protease (CASP3) using HepaRG (AID 2283477)
Method in brief: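 HepaRG, 48 h exposure, 8 conc. (top 100 uM, half-log steps, duplicate), 0.5% DMSO vehicle; qRT-PCR of CASP3 transcript, housekeeping-normalised (ACTB/GAPDH/POLR2A); bidirectional curve fit vs DMSO baseline.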

[2] = read-out: Cytochrome P450 (CYP24A1), CYP24A1 (gene 1591); experiment: LTEA_HepaRG_CYP24A1: Life Technologies and Expression Analysis (LTEA) Assay for Cytochrome P450 (CYP24A1) using HepaRG (AID 2283478)
Method in brief: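 qRT-PCR read-out: CYP24A1 transcript levels normalized to three housekeeping genes, bidirectional curve fits against 0.5% DMSO baseline. Human HepaRG cells treated 48 h with chemicals at eight concentrations from 100 uM in half-log steps.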

[3] = read-out: cysteine-aspartic acid protease (CASP8), CASP8 (gene 841); experiment: LTEA_HepaRG_CASP8: Life Technologies and Expression Analysis (LTEA) Assay for cysteine-aspartic acid protease (CASP8) using HepaRG (AID 2283480)
Method in brief: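 HepaRG, 48 h exposure, duplicate wells; 8 conc, half-log from 100 uM, 0.5% DMSO. Serum-free induction medium. CASP8 mRNA by TaqMan qRT-PCR, norm. ACTB/GAPDH/POLR2A; gain/loss fitted vs DMSO.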

[4] = read-out: Cytochrome P450 (CYP2B6), CYP2B6 (gene 1555); experiment: LTEA_HepaRG_CYP2B6: Life Technologies and Expression Analysis (LTEA) Assay for Cytochrome P450 (CYP2B6) using HepaRG (AID 2283481)
Method in brief: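 Read-out is CYP2B6 mRNA by TaqMan qRT-PCR, normalized to three housekeeping genes and fitted bidirectionally against 0.5% DMSO baseline. Human HepaRG cells received test chemicals for 48 h, top concentration 100 uM, half-log dilutions.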

[5] = read-out: Cytochrome P450 2C19 (Homo sapiens) (UniProt P33261); experiment: LTEA_HepaRG_CYP2C19: Life Technologies and Expression Analysis (LTEA) Assay for CYP2C19 using HepaRG (AID 2283482)
Method in brief: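 HepaRG, 48 h chemical exposure, 8-pt half-log series from 100 uM in 0.5% DMSO, duplicates. Readout: CYP2C19 mRNA by TaqMan qRT-PCR, housekeeping-normalized. Bidirectional fit vs DMSO baseline; phenobarbital 1mM as induction control.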

CYP2C8 (gene 1558) = experiment: LTEA_HepaRG_CYP2C8: Life Technologies and Expression Analysis (LTEA) Assay for CYP2C8 using HepaRG (AID 2283483)
Method in brief: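 CYP2C8 mRNA induction or loss, by qRT-PCR normalized to ACTB/GAPDH/POLR2A, is read in HepaRG cells after 48 h treatment. Concentrations run from 100 uM down in half-log dilutions, with 0.5% DMSO as vehicle and baseline.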

CYP2C9 (gene 1559) = experiment: LTEA_HepaRG_CYP2C9: Life Technologies and Expression Analysis (LTEA) Assay for CYP2C9 using HepaRG (AID 2283484)
Method in brief: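 Cells plated 48 h, switched to serum-free induction medium, then treated in duplicate for 48 h at eight concentrations (max 100 uM, 0.5% DMSO). RNA then analysed by qRT-PCR for CYP2C9; curves fitted in both directions relative to DMSO.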

CYP2E1 (gene 1571) = experiment: LTEA_HepaRG_CYP2E1: Life Technologies and Expression Analysis (LTEA) Assay for CYP2E1 using HepaRG (AID 2283485)
Method in brief: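 HepaRG cells in serum-free induction medium exposed 48 h to test chemicals, 8 half-log concentrations up to 100 uM in 0.5% DMSO, duplicate. CYP2E1 mRNA by qRT-PCR, normalized to ACTB, GAPDH, POLR2A; bidirectional fit versus DMSO.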

CYP4A11 (gene 1579) = experiment: LTEA_HepaRG_CYP4A11: Life Technologies and Expression Analysis (LTEA) Assay for CYP4A11 using HepaRG (AID 2283486)
Method in brief: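 CYP4A11 transcript levels were quantified by TaqMan qRT-PCR after HepaRG human liver cells were treated for 48 hours with test chemicals (top 100 uM, half-log dilutions, 0.5% DMSO). Gain or loss of signal was fitted relative to DMSO.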

[6] = read-out: Cytochrome P450 3A4 (Homo sapiens) (UniProt P08684); experiment: LTEA_HepaRG_CYP3A4: Life Technologies and Expression Analysis (LTEA) Assay for CYP3A4 using HepaRG (AID 2283487)
Method in brief: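 HepaRG, 48 h exposure, 8-pt CRC from 100 uM (half-log), 0.5% DMSO, duplicates; serum-free induction medium. Readout: CYP3A4 mRNA, qRT-PCR, ACTB/GAPDH/POLR2A normalization. Bidirectional fit vs DMSO.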

[7] = read-out: DNA damage-inducible transcript 3 (DDIT3), DDIT3 (gene 1649); experiment: LTEA_HepaRG_DDIT3: Life Technologies and Expression Analysis (LTEA) Assay for DNA damage-inducible transcript 3 (DDIT3) using HepaRG (AID 2283488)
Method in brief: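 Differentiated human HepaRG cells in serum-free induction medium were exposed in duplicate for 48 h to 8 concentrations (top 100 uM, half-log steps, 0.5% DMSO). DDIT3 mRNA measured by TaqMan qRT-PCR, normalized to ACTB/GAPDH/POLR2A; bidirectional fit versus DMSO.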

[8] = read-out: Pro-epidermal growth factor (Homo sapiens) (UniProt P01133); experiment: LTEA_HepaRG_EGF: Life Technologies and Expression Analysis (LTEA) Assay for Epidermal growth factor (EGF) using HepaRG (AID 2283489)
Method in brief: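 qRT-PCR readout of EGF transcript after 48 h chemical exposure of HepaRG cells; eight concentrations from 100 uM down in half-log steps, duplicate wells, 0.5% DMSO vehicle. Bidirectional curve fitting against DMSO baseline.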

[9] = read-out: Early growth response protein 1 (EGR1) transcription factor, EGR1 (gene 1958); experiment: LTEA_HepaRG_EGR1: Life Technologies and Expression Analysis (LTEA) Assay for Early growth response protein 1 (EGR1) transcription factor using HepaRG (AID 2283490)
Method in brief: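 Read-out is EGR1 mRNA level by qRT-PCR, normalized to three housekeeping genes and analysed for gain or loss of signal against 0.5% DMSO. Source cells: human HepaRG, treated 48 h at up to 100 uM in half-log dilutions.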

[10] = read-out: Ezrin (EZR), EZR (gene 7430); experiment: LTEA_HepaRG_EZR: Life Technologies and Expression Analysis (LTEA) Assay for Ezrin (EZR) using HepaRG (AID 2283491)
Method in brief: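 Read-out is EZR transcript level by qRT-PCR, normalized to three housekeeping genes and fitted bidirectionally against the DMSO control. Human HepaRG cells received test chemicals for 48 h at eight half-log concentrations up to 100 uM in 0.5% DMSO.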

[11] = read-out: Cytochrome P450 3A7 (Homo sapiens) (UniProt P24462); experiment: LTEA_HepaRG_CYP3A7: Life Technologies and Expression Analysis (LTEA) Assay for CYP3A7 using HepaRG (AID 2283492)
Method in brief: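 CYP3A7 transcript levels were read by TaqMan qRT-PCR on Fluidigm arrays after 48 h chemical exposure of human HepaRG cells, with housekeeping-gene normalisation. Eight half-log concentrations up to 100 uM in 0.5% DMSO were tested in duplicate.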

[12] = read-out: Cytochrome P450 (CYP1A2), CYP1A2 (gene 1544); experiment: LTEA_HepaRG_CYP1A2: Life Technologies and Expression Analysis (LTEA) Assay for Cytochrome P450 (CYP1A2) using HepaRG (AID 2283479)
Method in brief: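 HepaRG, 48 h exposure, top 100 uM, half-log 8-pt, 0.5% DMSO vehicle, duplicates. Readout: TaqMan qRT-PCR of CYP1A2 mRNA, housekeeping-normalized (ACTB/GAPDH/POLR2A). Gain/loss fit relative to DMSO baseline.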

[13] = read-out: Apoptosis regulator Bcl-2 (Homo sapiens) (UniProt P10415); experiment: LTEA_HepaRG_BCL2: Life Technologies and Expression Analysis (LTEA) Assay for Bcl-2 gene using HepaRG (AID 2283475)
Method in brief: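 Differentiated HepaRG cells in serum-free induction medium were exposed for 48 h to eight half-log concentrations up to 100 uM in 0.5% DMSO, in duplicate. BCL2 mRNA was quantified by TaqMan qRT-PCR normalised to ACTB, GAPDH and POLR2A, with bidirectional fitting versus DMSO.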

Measured: AC50

Sequence of Cytochrome P450 3A7 (Homo sapiens) (P24462 whole entry, looked up): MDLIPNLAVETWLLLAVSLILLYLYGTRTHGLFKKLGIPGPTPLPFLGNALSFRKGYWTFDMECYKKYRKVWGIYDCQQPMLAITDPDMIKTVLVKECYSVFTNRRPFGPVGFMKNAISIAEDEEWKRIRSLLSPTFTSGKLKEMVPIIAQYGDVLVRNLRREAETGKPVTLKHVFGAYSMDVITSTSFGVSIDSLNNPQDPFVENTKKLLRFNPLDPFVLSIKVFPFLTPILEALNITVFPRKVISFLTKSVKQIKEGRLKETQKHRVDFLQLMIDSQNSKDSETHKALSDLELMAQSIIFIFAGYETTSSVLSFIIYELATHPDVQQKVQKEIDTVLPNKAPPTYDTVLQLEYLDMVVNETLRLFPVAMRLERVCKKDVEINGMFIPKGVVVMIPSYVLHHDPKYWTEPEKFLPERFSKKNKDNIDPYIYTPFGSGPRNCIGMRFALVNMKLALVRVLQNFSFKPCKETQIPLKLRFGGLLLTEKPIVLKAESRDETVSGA
Sequence of Caspase-3 (Homo sapiens) (P42574 whole entry, looked up): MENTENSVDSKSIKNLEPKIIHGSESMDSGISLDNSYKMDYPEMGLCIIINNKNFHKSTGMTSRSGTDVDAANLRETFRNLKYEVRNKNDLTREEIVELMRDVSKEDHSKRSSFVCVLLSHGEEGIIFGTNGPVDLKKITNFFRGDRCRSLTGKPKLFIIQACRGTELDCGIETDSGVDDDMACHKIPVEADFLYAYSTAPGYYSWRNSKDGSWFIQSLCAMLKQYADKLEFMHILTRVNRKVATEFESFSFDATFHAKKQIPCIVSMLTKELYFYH
Sequence of Apoptosis regulator Bcl-2 (Homo sapiens) (P10415 whole entry, looked up): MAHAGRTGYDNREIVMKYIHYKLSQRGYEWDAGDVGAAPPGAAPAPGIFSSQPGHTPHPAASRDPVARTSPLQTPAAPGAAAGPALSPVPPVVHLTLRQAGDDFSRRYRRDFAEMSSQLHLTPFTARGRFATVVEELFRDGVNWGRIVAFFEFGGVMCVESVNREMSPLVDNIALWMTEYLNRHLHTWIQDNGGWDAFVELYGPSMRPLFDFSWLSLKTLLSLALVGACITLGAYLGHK
Sequence of Cytochrome P450 2C19 (Homo sapiens) (P33261 whole entry, looked up): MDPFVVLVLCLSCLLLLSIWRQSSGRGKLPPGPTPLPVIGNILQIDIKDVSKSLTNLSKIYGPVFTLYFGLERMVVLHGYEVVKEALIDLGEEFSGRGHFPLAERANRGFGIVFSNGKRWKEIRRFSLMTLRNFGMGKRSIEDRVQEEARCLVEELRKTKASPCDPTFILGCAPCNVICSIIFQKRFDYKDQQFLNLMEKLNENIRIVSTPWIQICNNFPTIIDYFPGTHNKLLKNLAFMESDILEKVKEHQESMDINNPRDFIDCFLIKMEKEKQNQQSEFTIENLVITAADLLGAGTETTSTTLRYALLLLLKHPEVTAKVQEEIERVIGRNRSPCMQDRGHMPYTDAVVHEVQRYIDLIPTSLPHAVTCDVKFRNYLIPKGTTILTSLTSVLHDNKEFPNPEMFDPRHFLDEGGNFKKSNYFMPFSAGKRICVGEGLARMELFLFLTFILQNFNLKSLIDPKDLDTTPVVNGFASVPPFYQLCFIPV
Sequence of Cytochrome P450 3A4 (Homo sapiens) (P08684 whole entry, looked up): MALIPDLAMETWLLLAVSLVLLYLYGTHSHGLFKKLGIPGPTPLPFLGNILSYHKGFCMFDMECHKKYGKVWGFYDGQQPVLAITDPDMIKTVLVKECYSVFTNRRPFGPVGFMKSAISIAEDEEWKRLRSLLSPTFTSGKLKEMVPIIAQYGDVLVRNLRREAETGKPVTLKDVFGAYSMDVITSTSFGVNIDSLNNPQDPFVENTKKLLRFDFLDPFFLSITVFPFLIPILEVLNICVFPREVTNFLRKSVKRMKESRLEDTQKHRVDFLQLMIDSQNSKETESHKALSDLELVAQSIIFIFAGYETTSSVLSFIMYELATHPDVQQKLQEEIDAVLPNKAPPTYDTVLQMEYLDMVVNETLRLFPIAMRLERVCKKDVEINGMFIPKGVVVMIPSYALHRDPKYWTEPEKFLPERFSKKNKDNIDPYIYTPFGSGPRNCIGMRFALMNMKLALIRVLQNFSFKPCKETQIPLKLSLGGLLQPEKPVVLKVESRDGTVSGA

O=S1(=O)CCCO1
not listed: [12] | [13]
inactive: all other assays above

COCc1nnc(-c2ccc[n+]([O-])c2)n1-c1c(Cl)c(Cl)cc2[nH]c(=O)c(=O)[nH]c12
active: [4] 14.6 µM
not listed: [13]
inactive: all other assays above

CNC(C)=O
not listed: [12] | [13]
inactive: all other assays above

CC1(C)C(=O)N(Cl)C(=O)N1Cl
active: [12] 50 µM
not listed: [13]
inactive: all other assays above

NC(=O)NN=Cc1ccc([N+](=O)[O-])o1
active: [1] 267 nM | [2] 456 nM | CYP2E1 (gene 1571) 19 µM | [8] 50 µM
not listed: [12] | [13]
inactive: all other assays above

OC(Cn1cncn1)(Cn1cncn1)c1ccc(F)cc1F
active: [4] 27.1 µM
not listed: [12]
inactive: all other assays above

CCCCCCCCCCCCCCO
not listed: [12]
inactive: all other assays above

CC(C)C(=O)Nc1ccc([N+](=O)[O-])c(C(F)(F)F)c1
active: [12] 14.9 µM | [4] 63.2 µM | [5] 77.3 µM | CYP2C8 (gene 1558) 15.8 µM | CYP2C9 (gene 1559) 66 µM | CYP2E1 (gene 1571) 43.9 µM | CYP4A11 (gene 1579) 50.4 µM | [7] 87.5 µM | [8] 50 µM | [9] 81.9 µM
inactive: BCL2L11 (gene 10018) | [1] | Caspase-3 (Homo sapiens) | [2] | [3] | [10]

NNC(=O)c1ccncc1
active: [4] 10.4 µM
not listed: [12]
inactive: all other assays above

O=C(O)c1ccc2c(c1)nc(C(=O)NC1CCN(C3CC3)CC1)n2Cc1cc(-c2ccc(Cl)s2)on1
not listed: [12]
inactive: all other assays above

CCCCCCCC1CCC(=O)O1 (configuration not stated)
inactive: BCL2L11 (gene 10018) | [13] | [1] | Caspase-3 (Homo sapiens) | [3] | [7] | [8] | [9] | [10]

CCCCOC(=O)c1ccccc1
active: [4] 50 µM
not listed: [12]
inactive: all other assays above

CC[C@H](C)C(=O)O[C@H]1C[C@H](O)C=C2C=C[C@H](C)[C@H](CC[C@@H](O)C[C@@H](O)CC(=O)O)[C@H]21
active: CYP2E1 (gene 1571) 50 µM
not listed: [12]
inactive: all other assays above

O=c1[nH]cnc2c1ncn2[C@H]1CC[C@@H](CO)O1
not listed: [12] | [13]
inactive: all other assays above
